{"source": "the supplement of paper PMC3334620", "note": "Whole data set: some 33,000 sequences, median “E-score (-0.5 to 0.5)” near -0.053, cut for the highest 2% near 0.37. The entries come from a sample that favours the highest values as a whole."}
{"target": "Hap1 (UniProt P0CE41)", "sequence (P0CE41 whole entry, the tested form may be a part)": "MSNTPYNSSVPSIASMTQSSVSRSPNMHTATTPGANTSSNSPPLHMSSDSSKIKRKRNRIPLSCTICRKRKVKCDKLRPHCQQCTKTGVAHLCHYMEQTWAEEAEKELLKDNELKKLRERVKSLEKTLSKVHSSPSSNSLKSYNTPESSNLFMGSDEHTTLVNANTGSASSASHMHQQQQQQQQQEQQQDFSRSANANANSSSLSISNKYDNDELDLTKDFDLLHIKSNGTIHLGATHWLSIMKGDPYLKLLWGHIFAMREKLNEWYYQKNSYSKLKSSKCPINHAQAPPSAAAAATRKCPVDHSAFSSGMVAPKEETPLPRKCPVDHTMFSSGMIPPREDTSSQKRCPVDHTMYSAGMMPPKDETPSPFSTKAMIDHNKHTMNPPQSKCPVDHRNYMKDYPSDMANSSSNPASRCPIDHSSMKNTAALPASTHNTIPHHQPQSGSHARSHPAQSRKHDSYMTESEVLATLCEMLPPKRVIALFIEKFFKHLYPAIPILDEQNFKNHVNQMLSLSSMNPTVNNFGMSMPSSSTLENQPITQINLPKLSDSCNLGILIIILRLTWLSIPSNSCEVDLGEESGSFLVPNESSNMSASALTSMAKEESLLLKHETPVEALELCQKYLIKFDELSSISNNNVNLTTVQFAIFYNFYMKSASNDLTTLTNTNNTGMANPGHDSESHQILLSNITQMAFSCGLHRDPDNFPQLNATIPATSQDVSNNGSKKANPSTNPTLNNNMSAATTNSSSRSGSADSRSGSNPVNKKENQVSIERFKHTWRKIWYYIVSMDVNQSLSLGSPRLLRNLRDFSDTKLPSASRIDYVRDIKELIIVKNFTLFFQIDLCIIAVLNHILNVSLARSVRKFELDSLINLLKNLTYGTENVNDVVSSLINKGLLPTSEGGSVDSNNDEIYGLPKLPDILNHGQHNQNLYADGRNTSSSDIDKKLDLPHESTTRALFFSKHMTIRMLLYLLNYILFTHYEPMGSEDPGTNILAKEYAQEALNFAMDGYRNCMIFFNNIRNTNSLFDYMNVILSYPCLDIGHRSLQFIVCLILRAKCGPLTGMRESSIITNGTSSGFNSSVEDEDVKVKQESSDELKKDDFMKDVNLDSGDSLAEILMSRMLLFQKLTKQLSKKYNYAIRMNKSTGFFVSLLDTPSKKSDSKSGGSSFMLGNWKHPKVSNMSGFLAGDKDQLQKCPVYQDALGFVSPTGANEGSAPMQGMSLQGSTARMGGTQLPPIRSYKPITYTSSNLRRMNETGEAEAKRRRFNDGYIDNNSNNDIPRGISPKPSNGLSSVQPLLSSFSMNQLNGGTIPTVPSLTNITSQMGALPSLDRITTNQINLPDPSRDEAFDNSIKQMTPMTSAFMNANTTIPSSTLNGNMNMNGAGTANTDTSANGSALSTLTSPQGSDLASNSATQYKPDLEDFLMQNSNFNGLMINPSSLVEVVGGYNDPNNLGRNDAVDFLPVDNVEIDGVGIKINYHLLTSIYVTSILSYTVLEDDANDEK", "experiment": "PBM E-score (8-mer binding enrichment) (E-score (-0.5 to 0.5)); higher = stronger / more preferred TF binding", "details": "protein concentration: 200 nM; construct: GST-DNA-binding domain", "protocol": "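Universal 'all 10-mer' protein binding microarrays (Agilent AMADID 015681) probed with GST-tagged S. cerevisiae TFs (full-length or DBD) made by in vitro transcription/translation (PURExpress), about 100-200 nM. Bound TF was detected with fluorescent anti-GST. Each ungapped 8-mer (which stands for itself and its reverse complement) is scored by the PBM enrichment score (E-score), a modified Wilcoxon-Mann-Whitney statistic from -0.5 to +0.5, computed with the Universal PBM Analysis Suite. Scale: above 0.35 generally sequence-specific binding.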"}
{"sequence": "GCTTAACC", "PBM E-score": -0.0526}
{"sequence": "CCGGTAAC", "PBM E-score": 0.36}
{"sequence": "ACCCGGGT", "PBM E-score": 0.393}
{"sequence": "GATCGGAC", "PBM E-score": 0.413}
{"sequence": "AGTAAAGC", "PBM E-score": -0.00459}
{"sequence": "CCCAGAGA", "PBM E-score": -0.226}
{"sequence": "CAAGTCCG", "PBM E-score": 0.39}
{"sequence": "CCGGACGA", "PBM E-score": 0.431}
{"sequence": "ATTTCCCA", "PBM E-score": -0.131}
{"sequence": "GCCGACCC", "PBM E-score": 0.139}
{"sequence": "ATGGTTTG", "PBM E-score": 0.0601}
{"sequence": "CGCCGGGA", "PBM E-score": 0.317}
{"sequence": "CGGACGTA", "PBM E-score": 0.443}
{"sequence": "ATCGCCCC", "PBM E-score": -0.0327}
{"sequence": "GGCGAAAC", "PBM E-score": 0.194}
{"sequence": "ATGTACTA", "PBM E-score": -0.14}
{"sequence": "ATCCGACG", "PBM E-score": 0.333}
{"sequence": "TAAAGCAA", "PBM E-score": -0.0198}
{"sequence": "CTGCCGGA", "PBM E-score": 0.286}
{"sequence": "TAGCCGAA", "PBM E-score": 0.314}
{"sequence": "ACATTCCC", "PBM E-score": 0.0549}
{"sequence": "CCGGTTAC", "PBM E-score": 0.279}
{"sequence": "CATCCAGG", "PBM E-score": -0.183}
{"sequence": "CCCGGGAA", "PBM E-score": 0.339}
{"sequence": "AACAAAGG", "PBM E-score": 0.0332}
{"sequence": "CTGCACTA", "PBM E-score": 0.0173}
{"sequence": "AATCCGCA", "PBM E-score": 0.247}
{"sequence": "GAATCGGA", "PBM E-score": 0.366}
{"sequence": "TCTTGTCA", "PBM E-score": -0.139}
{"sequence": "CGGTGAGC", "PBM E-score": 0.0638}
{"sequence": "GGGTCCAA", "PBM E-score": 0.15}
{"sequence": "GCCTTTTA", "PBM E-score": -0.0799}
{"sequence": "AGTACCCG", "PBM E-score": 0.1}
{"sequence": "TGCGAAAA", "PBM E-score": -0.00129}
{"sequence": "GACCGATC", "PBM E-score": 0.341}
{"sequence": "CCCCCGGA", "PBM E-score": 0.305}
{"sequence": "AGAGGGCA", "PBM E-score": -0.162}
{"sequence": "CTTTCAGC", "PBM E-score": 0.0716}
{"sequence": "AACTCCGG", "PBM E-score": 0.481}
{"sequence": "AACAGATC", "PBM E-score": -0.0165}
{"sequence": "AGTTTCCA", "PBM E-score": -0.133}
{"sequence": "GCCGGGGA", "PBM E-score": 0.392}
{"sequence": "AGCCGAAA", "PBM E-score": 0.329}
{"sequence": "ACTACGCC", "PBM E-score": -0.098}
{"sequence": "AATTTACC", "PBM E-score": 0.0607}
{"sequence": "CCGGACGG", "PBM E-score": 0.444}
{"sequence": "GGTGTTAC", "PBM E-score": 0.0592}
{"sequence": "AATACCAT", "PBM E-score": -0.0062}
{"sequence": "GTCATCAC", "PBM E-score": -0.249}
{"sequence": "GGGCATTA", "PBM E-score": 0.0704}
{"sequence": "GAGGGGAA", "PBM E-score": 0.148}
{"sequence": "AACCGATG", "PBM E-score": 0.193}
{"sequence": "CCTGGTGC", "PBM E-score": -0.0907}
{"sequence": "CATCTTTC", "PBM E-score": -0.224}
{"sequence": "GGGAGTTA", "PBM E-score": 0.247}
{"sequence": "ATGGCTCA", "PBM E-score": -0.343}
{"sequence": "CGGATATA", "PBM E-score": 0.482}
{"sequence": "AGCCAGCA", "PBM E-score": -0.268}
{"sequence": "AAGGAAGT", "PBM E-score": 0.113}
{"sequence": "AGGTTATA", "PBM E-score": -0.0688}
{"sequence": "ACGCAAAG", "PBM E-score": -0.0974}
{"sequence": "AGTAGCGG", "PBM E-score": 0.216}
{"sequence": "GGAGTATA", "PBM E-score": 0.206}
{"sequence": "AGGCAAAG", "PBM E-score": -0.246}
{"sequence": "CTCCAGCA", "PBM E-score": -0.241}
{"sequence": "AGGAAGTA", "PBM E-score": 0.0541}
{"sequence": "CCGGACTC", "PBM E-score": 0.361}
{"sequence": "CCGAAACA", "PBM E-score": 0.288}
{"sequence": "CTTTCCGA", "PBM E-score": 0.316}
{"sequence": "CGACTGTA", "PBM E-score": -0.166}
{"sequence": "CTAACTCC", "PBM E-score": 0.403}
{"sequence": "CTGGTTTA", "PBM E-score": -0.309}
{"sequence": "CGTGCACC", "PBM E-score": -0.0161}
{"sequence": "AACGATAT", "PBM E-score": -0.0547}
{"sequence": "AGCCCGGC", "PBM E-score": 0.272}
{"sequence": "CATCGGAC", "PBM E-score": 0.401}
{"sequence": "AGTCCGAG", "PBM E-score": 0.428}
{"sequence": "GTTTCCGA", "PBM E-score": 0.379}
{"sequence": "CGTCCGGA", "PBM E-score": 0.443}
{"sequence": "CGTCGGAA", "PBM E-score": 0.306}
{"sequence": "ACGCTCGG", "PBM E-score": 0.375}
{"sequence": "CGGCCTTC", "PBM E-score": 0.301}
{"sequence": "CTCCGAAG", "PBM E-score": 0.401}
{"sequence": "GGCCGGTA", "PBM E-score": 0.344}
{"sequence": "CCGATCCG", "PBM E-score": 0.438}
{"sequence": "TCCCGGCA", "PBM E-score": 0.277}
{"sequence": "CCGATTCG", "PBM E-score": 0.347}
{"sequence": "CGGACGAC", "PBM E-score": 0.371}
{"sequence": "AGCGCAGG", "PBM E-score": 0.00092}
{"sequence": "CAGATACG", "PBM E-score": 0.0074}
{"sequence": "ACACCTGA", "PBM E-score": -0.135}
{"sequence": "GCGGAGAA", "PBM E-score": 0.349}
{"sequence": "AAGGCCGG", "PBM E-score": 0.408}
{"sequence": "AGCCGATA", "PBM E-score": 0.427}
{"sequence": "GGCCGAAC", "PBM E-score": 0.37}
{"sequence": "AACCTATC", "PBM E-score": -0.00501}
{"sequence": "CGGAAGTC", "PBM E-score": 0.305}
{"sequence": "ACCAGAGT", "PBM E-score": -0.222}
{"sequence": "CGGCGCAC", "PBM E-score": 0.259}
{"sequence": "CTCCGGAA", "PBM E-score": 0.422}
{"sequence": "GGCCGACA", "PBM E-score": 0.383}
{"sequence": "TACCGACA", "PBM E-score": 0.209}
{"sequence": "AAGTCCCT", "PBM E-score": -0.278}
{"sequence": "GAAACCGA", "PBM E-score": 0.274}
{"sequence": "ACATCCGT", "PBM E-score": 0.213}
{"sequence": "GTCCGCAC", "PBM E-score": 0.237}
{"sequence": "ATCCGAGC", "PBM E-score": 0.356}
{"sequence": "AGGAGATA", "PBM E-score": 0.253}
{"sequence": "AGAGAACG", "PBM E-score": -0.258}
{"sequence": "AACGGGGG", "PBM E-score": 0.158}
{"sequence": "AATTACCG", "PBM E-score": 0.374}
{"sequence": "ACACCTTC", "PBM E-score": 0.105}
{"sequence": "TATCCGCA", "PBM E-score": 0.253}
{"sequence": "GGGATACC", "PBM E-score": 0.196}
{"sequence": "CGGCTTAA", "PBM E-score": 0.391}
{"sequence": "ACTGGACA", "PBM E-score": -0.00994}
{"sequence": "CTCCTCAC", "PBM E-score": -0.186}
{"sequence": "TCCGAAAA", "PBM E-score": 0.393}
{"sequence": "GTTCCCGA", "PBM E-score": 0.257}
{"sequence": "CACCATCG", "PBM E-score": -0.192}
{"sequence": "ATCAAGCG", "PBM E-score": 0.0373}
{"sequence": "CGGACCAA", "PBM E-score": 0.383}
{"sequence": "GTGCGGAA", "PBM E-score": 0.159}
{"sequence": "CCCGACGG", "PBM E-score": 0.331}
{"sequence": "TCTCAGCA", "PBM E-score": -0.326}
{"sequence": "CCGCCGGA", "PBM E-score": 0.402}
{"sequence": "AATCCGAT", "PBM E-score": 0.401}
{"sequence": "CCGGAGAG", "PBM E-score": 0.354}
{"sequence": "ACGGACCA", "PBM E-score": 0.344}
{"sequence": "CTGGACGA", "PBM E-score": -0.158}
{"sequence": "GGACGGAC", "PBM E-score": 0.358}
{"sequence": "CCCGGGTA", "PBM E-score": 0.315}
{"sequence": "CCGGACCC", "PBM E-score": 0.374}
{"sequence": "AAAAGCCT", "PBM E-score": -0.221}
{"sequence": "GCTCTGTA", "PBM E-score": -0.234}
{"sequence": "GCCGAACA", "PBM E-score": 0.233}
{"sequence": "TGCTAGAA", "PBM E-score": -0.118}
{"sequence": "AGCAATAT", "PBM E-score": -0.105}
{"sequence": "CGTCCGCC", "PBM E-score": 0.281}
{"sequence": "TGAATTAA", "PBM E-score": -0.0149}
{"sequence": "ACCCGGGG", "PBM E-score": 0.306}
{"sequence": "TGACCTAA", "PBM E-score": -0.158}
{"sequence": "AAATTCCC", "PBM E-score": 0.145}
{"sequence": "AGCGCCGA", "PBM E-score": 0.372}
{"sequence": "ATAAATCC", "PBM E-score": 0.325}
{"sequence": "GCGGCAAC", "PBM E-score": 0.00981}
{"sequence": "CTCCGAGA", "PBM E-score": 0.376}
{"sequence": "GTATCGGA", "PBM E-score": 0.415}
{"sequence": "ATAGAGGA", "PBM E-score": -0.186}
{"sequence": "ACGAAAAC", "PBM E-score": 0.124}
{"sequence": "CTGGCTTC", "PBM E-score": -0.194}
{"sequence": "CAGCCCTA", "PBM E-score": -0.0376}
{"sequence": "ACTCCCGA", "PBM E-score": 0.2}
{"sequence": "GTCGGATA", "PBM E-score": 0.339}
{"sequence": "CGATTTTC", "PBM E-score": 0.147}
{"sequence": "ATACGTGC", "PBM E-score": 0.0178}
{"sequence": "ACTCTTGG", "PBM E-score": -0.22}
{"sequence": "CGTTCGGC", "PBM E-score": 0.291}
{"sequence": "ATATATCA", "PBM E-score": 0.0242}
{"sequence": "TAGACACA", "PBM E-score": -0.156}
{"sequence": "GCGATAAC", "PBM E-score": 0.322}
{"sequence": "ATCGGAGA", "PBM E-score": 0.415}
{"sequence": "ATAAGCCG", "PBM E-score": 0.3}
{"sequence": "ACCGGGCA", "PBM E-score": 0.288}
{"sequence": "TATCCAGA", "PBM E-score": -0.0797}
{"sequence": "AACTGCTT", "PBM E-score": -0.134}
{"sequence": "ATCTGAGA", "PBM E-score": -0.25}
{"sequence": "AAGTTATT", "PBM E-score": 0.0401}
{"sequence": "TCTATGAA", "PBM E-score": -0.115}
{"sequence": "GAGCGATC", "PBM E-score": 0.0915}
{"sequence": "ATTCGGGG", "PBM E-score": 0.393}
{"sequence": "CTCCGCAG", "PBM E-score": 0.216}
